# Compounds without any hit were thinned out: in the full panel of roughly 83,000, 20% have a hit.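 Plates (96-well) were seeded with cells, treated with compound at one concentration, and incubated for 48 hours before percent growth was determined.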 Values without a mark were called inactive. Calls of active or inactive are those of the source. The calls were made as follows: active = growth percent below 10; inactive = the rest.
# Experiments:
# Assay in all cases: NCI-60 one-dose screen, 48 h (100 = growth as untreated, 0 = no growth, -100 = all killed)
# Details in all cases: 10 µM unless noted
# [1] = system: NCI-H23 lung
# [2] = system: NCI-H226 lung
# [3] = system: NCI-H322M lung
# [4] = system: HOP-62 NSCLC
# [5] = system: NCI-H460 lung
# [6] = system: NCI-H522 lung
# [7] = system: A549/ATCC NSCLC
# [8] = system: 786-0 renal
# [9] = system: COLO 205 colon
# [10] = system: DU-145 prostate
# [11] = system: K-562 leukemia
# [12] = system: MALME-3M melanoma
# [13] = system: RXF 393 renal
# [14] = system: SF-268 CNS
# [15] = system: SF-295 CNS
# [16] = system: SF-539 CNS
# [17] = system: UACC-257 melanoma
# [18] = system: M14 melanoma
# [19] = system: MDA-MB-231 breast
Compound,growth [1],growth [2],growth [3],growth [4],growth [5],growth [6],growth [7],growth [8],growth [9],growth [10],growth [11],growth [12],growth [13],growth [14],growth [15],growth [16],growth [17],growth [18],growth [19]
N#Cc1c(-c2ccc(Cl)cc2)nc2n[nH]c(-c3ccc(Cl)cc3)c2c1-c1ccc(C(F)(F)F)cc1,-13.5% (active),-30.7% (active),10.2%,-24.2% (active),-49.1% (active),-14.8% (active),6.82% (active),-3.14% (active),-88.5% (active),19.8%,-21.3% (active),-25.8% (active),-14.7% (active),6.49% (active),-54% (active),-79.3% (active),7.34% (active),-53.3% (active),
CC1=C(C#N)C2=NNCC(c3ccccc3)=NN2C(c2ccccc2)=C1,105%,111%,105%,85.6%,111%,93.7%,99.3%,98.2%,113%,111%,110%,93.3%,131%,134%,103%,102%,96.6%,103%,105%
CCCn1cc(-c2nc(Nc3ccc(C(=O)NCCCCNc4cccc5c4C(=O)N(C4CCC(=O)NC4=O)C5=O)cc3)nc3[nH]ccc23)cn1 (stereo unspecified),65.3%,20.9%,7.64% (active),-1.38% (active),107%,27%,21.1%,22.9%,-10.3% (active),64.1%,15.8%,-24.4% (active),34.9%,28.2%,28.3%,26.6%,96.4%,21.4%,-23.3% (active)
N#Cc1c(-c2ccc(Cl)cc2)nc2n[nH]c(-c3ccc(Cl)cc3)c2c1-c1cccs1,62.7%,54.1%,76.8%,62.8%,51.1%,54.4%,54.9%,67.5%,53.2%,65.1%,16.9%,55.6%,58.2%,72.9%,63.6%,64.1%,58.1%,64.6%,
CC12CC[C@@H]3[C@]4(C)COC(c5cn[nH]c5-c5cccc(Cl)c5)O[C@@H]4CC[C@@]3(C)[C@@H]1CC(C1=CCOC1=O)O2 (stereo partly specified),43.5%,42.9%,52.1%,74.6%,33.7%,26.8%,26.7%,47.5%,18.3%,56.6%,25%,40.5%,18.3%,45.5%,35.4%,58.2%,43.3%,25.3%,36.4%
O=C(O)Cn1c(O)c(/C=C2/C=c3cc4c(cc3=NC2=O)OCCO4)sc1=S,97.7%,103%,101%,105%,118%,,114%,108%,119%,118%,106%,100%,117%,118%,94.6%,107%,108%,,103%
Clc1cccc(N/N=C/c2c[nH]c3ccc(Br)cc23)n1,39.8%,22.4%,51.6%,54.1%,12.9%,-27.8% (active),30.2%,13%,31.9%,64.1%,-26% (active),39%,31.6%,40.8%,-9.75% (active),-1.26% (active),57.6%,15.2%,-67.7% (active)
COc1cc(/C=C/C(=O)c2nnn(-c3ccc(Cl)cc3)c2C)cc(OC)c1OC,26.9%,40%,63.1%,37.2%,14.2%,28%,34.9%,65.8%,41.5%,17.3%,3.43% (active),49%,49.7%,38.8%,51.8%,52%,35.3%,30.4%,
COc1ccc(-c2nc3cc(C)ccc3n2CC(=O)N=Nc2c(O)[nH]c3ccc(Cl)cc23)cc1,-62.9% (active),-34.1% (active),10.1%,-50.4% (active),10.6%,14.9%,-62.4% (active),11%,-39.7% (active),15%,4.54% (active),-56.9% (active),-63.2% (active),21.6%,-67.5% (active),-52.7% (active),-31.2% (active),-44.6% (active),-43.8% (active)
O=C(Cn1nc(-c2ccccc2)ccc1=O)N/N=C/c1ccc(N2CCOCC2)cc1,100%,89.7%,106%,96%,99.5%,89.4%,94.9%,97.7%,113%,101%,88.9%,90.1%,111%,98.2%,88.8%,90.5%,99.2%,102%,104%
COc1ccccc1/C=C/C(=O)c1ccc(OC)c(S(N)(=O)=O)c1,23.2%,39.8%,30.5%,13.5%,5.83% (active),-9.78% (active),5.93% (active),24%,1.12% (active),26.4%,,50%,-0.859% (active),21%,21.8%,-4.72% (active),59.6%,8.83% (active),7.39% (active)
CCS(=O)(=O)N1CCCC(C(=O)Nc2nc3ccc(NC(=O)c4ccc(F)c(OC)c4F)cc3s2)C1 (stereo unspecified),47.5%,48%,82.3%,80.6%,62.5%,52%,77.4%,58.1%,54.3%,77.2%,38.6%,67.9%,26.9%,68.5%,48.8%,57.6%,37.4%,78.5%,81.7%
COc1ccc2c(c1)c(-c1cc3nc(-c4cn(C)c5ncc(Br)cc45)cc(N)n3n1)cn2C,-36.8% (active),0.447% (active),-39.8% (active),-21.1% (active),-35.4% (active),-72.1% (active),-4.96% (active),-94.8% (active),-74.6% (active),26%,-33.5% (active),-88.4% (active),-72.9% (active),12.4%,-67.2% (active),-87.6% (active),-74.3% (active),-74.4% (active),-73% (active)
CCN1CCN(Cc2ccc(C(=O)Nc3cccc(C#Cc4cccc5[nH]nc(N)c45)c3)cc2C(F)(F)F)CC1,-82.6% (active),-35.2% (active),-95.2% (active),-66.1% (active),-39.2% (active),-59.9% (active),-84.8% (active),-98.5% (active),-86.6% (active),-41.8% (active),,-76.2% (active),-87.6% (active),-61.6% (active),-87.1% (active),-97.4% (active),-89.3% (active),-95.2% (active),-90.8% (active)
Cc1occc1C(=O)NN1C(=O)/C(=C/C=C/c2ccc([N+](=O)[O-])o2)SC1=S,-84.1% (active),-18.3% (active),66.8%,-9.58% (active),-51.6% (active),,6.62% (active),-69.7% (active),-75.3% (active),-57.7% (active),11.2%,-78.6% (active),-88.1% (active),-64.3% (active),47%,-99.4% (active),-44.5% (active),-65.1% (active),-89% (active)
Cc1ccc(C(=O)NN2C(=O)/C(=C/C=C/c3ccc([N+](=O)[O-])o3)SC2=S)cc1,-84% (active),-95.6% (active),-76.9% (active),-70% (active),-57.6% (active),-90.7% (active),-76.5% (active),-86% (active),-83.9% (active),-100% (active),6.34% (active),-98% (active),-90% (active),-86.7% (active),-87.6% (active),-96.6% (active),-81.5% (active),-70.6% (active),-96.4% (active)

# Source: PubChem BioAssay (NCI)
